# Measurements as given in PubChem BioAssay (NCATS).
# Where “and” joins values, the source holds several entries; their conditions need not be identical. Identical values can stand only once. Inconclusive results are not listed. Where a call stands in place of a potency, no number is given. Calls of active or inactive are those of the source. Unless noted, the call rests on the fitted dose curve; in most records, active means well fitted curve in the direction sought with a large enough effect; inconclusive means small, poorly fitted or top-dose-only effect, or another doubt; inactive means no such curve, though single readings can be large; an effect the other way counts as inactive or inconclusive.
# Assays:
# [1] = qHTS of Nrf2 Activators: LOPAC Validation (AID 624149)
# Summary of the method: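 AREc32_Fluc cells, 1000/well in OPTI-MEM with 5% FBS, grown overnight, then exposed to compounds for 24 hr at 37 deg C, 5% CO2. ARE-driven firefly luciferase read by Steady-Glo luminescence after 30 min at RT.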
# [2] = HTS Assay for Allosteric Antagonists of the Human D2 Dopamine Receptor: Hit Validation in HTRF (AID 624455); further: potency means the concentration at half of the fitted maximal effect;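 further: stable D1 dopamine receptor cell line scored for blocking the D1 response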
# Summary of the method: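 Hit validation in cells stably expressing the D1 dopamine receptor, run in HTRF format. Compounds were tested for their ability to inhibit the D1-mediated response.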
# [3] = qHTS assay for small molecule activators of the p53 signaling pathway (AID 651743; active means well fitted activation curve with a large enough effect in the signal ratio, not every such curve was filed as active; the % refers to the signal ratio; further: potency means the concentration at half of the fitted maximal effect); conditions: HCT-116 p53RE-bla, beta-lactamase FRET ratio, 16 h; activation: stronger effect = higher value
# Summary of the method: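 Read-out is fluorescence intensity from the LiveBLAzer B/G FRET substrate, added for 2 hours at room temperature after HCT-116 p53RE-bla cells had been incubated with compounds for 16 hours at 37 C.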
# [4] = qHTS assay for small molecule activators of the nuclear factor-kappa B (NF-kB) signaling pathway (AID 651749; active means well fitted activation curve with a large enough effect in the signal ratio; the % refers to the signal ratio); conditions: NF-kB-bla ME-180 cells, beta-lactamase FRET ratio, 16 h; stronger effect = higher value
# Summary of the method: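 Readout: beta-lactamase reporter driven by an NF-kB response element, detected fluorescently as loss of FRET. Cells were the ME-180 line, treated 16 hr at 37C with pin-transferred compound.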
# [5] = qHTS assay for environmental chemicals that activate the Aryl hydrocarbon Receptor (AhR) signaling pathway (AID 651777); conditions: 1A2-DRE human hepatoma cells, luciferase, 24 h; stronger effect = higher value; further: nearly all actives have a fitted effect of over 15% in size
# Summary of the method: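 Measured luciferase activity, read 30 min after One-Glo addition at room temperature, from human hepatoma cells bearing a dioxin response element–CYP1A2 promoter reporter and exposed to compound for 24 hr at 37 C.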
# [6] = target: Peroxisome proliferator-activated receptor alpha (Homo sapiens) (UniProt Q07869); test: qHTS assay for small molecule agonists of the peroxisome proliferator-activated receptor alpha (PPARalpha) signaling pathway (AID 651778); conditions: PathHunter PPARalpha complementation, chemiluminescence, 6 h; stronger effect = higher value
# Summary of the method: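 Chemiluminescence from complemented enzyme reported PPARalpha activation in cells after 6 hr of compound treatment at 37 C. The detection reagent was incubated for 60 min at room temperature, and compounds were scored as agonists.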
# [7] = qHTS Assay for Identification of Small Molecule Agonists for NFkB Signaling Pathway. (AID 624478)
# Summary of the method: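 NFkB-bla ME-180 cells carry a beta-lactamase reporter. They received compound plus TNF alpha at 10 pM final (its EC50) for 5 h at 37 C. Reporter activity was read as 460/530 nm emission ratio after 2 h LiveBLAzer substrate loading.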
# [8] = Cell Proliferation Assay against the TMD8 Cell Line (AID 651645); conditions: TMD8 DLBCL cell line proliferation/viability; at 46.1 µM (top of the series) unless noted;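 further: cells exposed to compound for 48 h before reading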
# Summary of the method: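 Cell viability of the ABC DLBCL line TMD8 is measured by CellTiter-Glo luminescence following a 48-hour incubation with compound. Percent activity uses DMSO as 100% and 9.2 uM bortezomib (final) as 0%.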
# [9] = Cell Proliferation Assay against the HBL1 Cell Line (AID 651646); conditions: HBL1 DLBCL cells; at 46.1 µM (top of the series) unless noted;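 further: cells exposed to compound for 48 h before reading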
# Summary of the method: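 Luminescent ATP read-out (CellTiter-Glo) after 48 h compound exposure of HBL1 cells at 37 °C; percent activity was scaled between DMSO as 100% and 9.2 uM bortezomib (final) as 0%.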
# [10] = Cytotoxicity counterscreen for NFkB agonists and antagonists (AID 624476)
# [11] = qHTS Assay for Identification of Small Molecule Antagonists for NFkB Signaling Pathway. (AID 624479; calls by dose curve;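 further: pathway stimulated with TNF alpha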; further: potency means the concentration at half of the fitted maximal effect)
# [12] = Cell Proliferation Assay against the TMD8 Cell Line (Caspase readout at 16 hrs) (AID 651712)
# Summary of the method: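 Apoptotic response of TMD8 cells was judged from caspase 3/7 activation following a 16 hour compound incubation at 37 °C. Luminescent signal was converted to percent activity, with DMSO set as 0% and 9.2 uM final bortezomib as 100%.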
# [13] = Cell Proliferation Assay against the TMD8 Cell Line (Caspase readout at 8 hrs) (AID 651713)
# Summary of the method: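 TMD8 cells in RPMI plus 5% FBS were treated with compound for 8 h at 37C. Caspase 3/7 activation was read by Caspase-Glo luminescence. Percent activity was scaled from DMSO (0%) to 9.2 uM bortezomib final (100%).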
# [14] = target: Tumor necrosis factor (Homo sapiens) (UniProt P01375); test: qHTS assay to identify small molecules that stimulate Tumor Necrosis Factor-alpha (TNF-alpha) secretion (AID 651757; active means well fitted curve in the direction sought with a large enough effect in the signal ratio; the % refers to the signal ratio)
# Summary of the method: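 THP-1 cells (3000/well) exposed to compounds 17 hrs at 37 C. Secreted TNF-alpha detected by HTRF with cryptate- and XL665-labeled anti-TNF-alpha antibodies after 3 hr at room temperature.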
# [15] = target: Nuclear receptor ROR-gamma (Homo sapiens) (UniProt P51449); test: qHTS assay for small molecule antagonists of the retinoid-related orphan receptor gamma (ROR-gamma) signaling pathway (AID 651802);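 further: luciferase reporter luminescence driven by ROR response element; nearly all actives have a fitted effect of over 60% in size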
# Summary of the method: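 CHO cells with TET-inducible ROR-gamma and RORE-luciferase reporter, dosed then doxycycline-induced. After 16 h at 37C, One-Glo luminescence read; decreased signal indicates antagonism.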
# [16] = target: Tyrosine-protein kinase Yes (Homo sapiens) (UniProt P07947); test: qHTS for small molecule inhibitors of Yes1 kinase: Primary Screen (AID 686947); further: nearly all actives have a fitted effect of over 60% in size
# Summary of the method: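 Yes1 (4 nM) preincubated 20 min with compound, then 60 min room-temperature reaction with 0.1 mM ATP and 0.3 mg/mL poly(E4Y) in pH 7.5 Tris, 10 mM MgCl2. ADP measured by ADP-Glo luminescence, normalised to enzyme/no-enzyme controls.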
# [17] = qHTS assay for small molecule agonists of the antioxidant response element (ARE) signaling pathway (AID 651741; active means well fitted activation curve with a large enough effect in the signal ratio; the % refers to the signal ratio; further: potency means the concentration at half of the fitted maximal effect)
# Summary of the method: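 Quantitative HTS in HepG2 cells stably expressing an ARE-beta-lactamase reporter; 16 h compound exposure at 37 C, followed by 2 h room-temperature incubation with LiveBLAzer B/G FRET substrate and fluorescence measurement.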
# Sequence of Tyrosine-protein kinase Yes (Homo sapiens) (P07947 whole entry, looked up): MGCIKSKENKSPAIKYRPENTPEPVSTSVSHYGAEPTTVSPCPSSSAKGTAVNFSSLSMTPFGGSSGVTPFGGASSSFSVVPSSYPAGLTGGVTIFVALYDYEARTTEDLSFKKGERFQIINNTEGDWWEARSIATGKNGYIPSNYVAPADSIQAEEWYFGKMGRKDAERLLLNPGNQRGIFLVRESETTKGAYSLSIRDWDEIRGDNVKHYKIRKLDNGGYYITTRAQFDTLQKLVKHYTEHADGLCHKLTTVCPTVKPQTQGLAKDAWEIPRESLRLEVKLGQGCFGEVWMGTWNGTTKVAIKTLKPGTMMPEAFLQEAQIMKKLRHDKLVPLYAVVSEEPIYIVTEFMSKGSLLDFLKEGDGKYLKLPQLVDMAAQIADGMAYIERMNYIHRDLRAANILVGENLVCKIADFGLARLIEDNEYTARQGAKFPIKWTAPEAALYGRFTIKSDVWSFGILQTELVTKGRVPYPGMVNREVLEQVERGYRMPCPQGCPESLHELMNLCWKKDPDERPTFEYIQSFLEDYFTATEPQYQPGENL
# Sequence of Peroxisome proliferator-activated receptor alpha (Homo sapiens) (Q07869 whole entry, looked up): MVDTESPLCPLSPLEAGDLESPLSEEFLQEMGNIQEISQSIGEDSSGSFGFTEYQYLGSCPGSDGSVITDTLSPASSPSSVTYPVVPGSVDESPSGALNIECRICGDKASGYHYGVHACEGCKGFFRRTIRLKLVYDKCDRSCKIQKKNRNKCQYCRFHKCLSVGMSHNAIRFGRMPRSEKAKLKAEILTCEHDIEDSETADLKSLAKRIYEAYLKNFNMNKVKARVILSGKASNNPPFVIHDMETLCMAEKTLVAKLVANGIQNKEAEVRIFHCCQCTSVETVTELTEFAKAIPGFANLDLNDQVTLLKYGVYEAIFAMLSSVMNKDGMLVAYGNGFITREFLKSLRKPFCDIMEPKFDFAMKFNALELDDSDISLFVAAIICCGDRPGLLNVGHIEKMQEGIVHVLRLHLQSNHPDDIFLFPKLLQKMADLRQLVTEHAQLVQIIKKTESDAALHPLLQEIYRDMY
# Sequence of Nuclear receptor ROR-gamma (Homo sapiens) (P51449 whole entry, looked up): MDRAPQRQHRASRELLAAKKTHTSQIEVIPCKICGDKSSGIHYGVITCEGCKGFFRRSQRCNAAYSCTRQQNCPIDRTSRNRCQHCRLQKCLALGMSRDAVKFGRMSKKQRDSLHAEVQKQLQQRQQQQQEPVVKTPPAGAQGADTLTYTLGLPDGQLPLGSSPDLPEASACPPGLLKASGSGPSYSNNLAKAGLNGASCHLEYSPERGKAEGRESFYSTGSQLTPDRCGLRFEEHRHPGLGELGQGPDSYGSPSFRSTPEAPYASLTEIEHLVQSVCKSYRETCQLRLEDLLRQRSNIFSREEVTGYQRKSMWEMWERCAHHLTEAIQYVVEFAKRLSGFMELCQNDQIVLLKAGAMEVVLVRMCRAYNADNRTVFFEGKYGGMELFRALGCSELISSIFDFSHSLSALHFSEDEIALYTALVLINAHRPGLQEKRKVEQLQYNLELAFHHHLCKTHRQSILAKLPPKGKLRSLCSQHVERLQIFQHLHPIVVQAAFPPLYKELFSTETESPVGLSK
# Sequence of Tumor necrosis factor (Homo sapiens) (P01375 whole entry, looked up): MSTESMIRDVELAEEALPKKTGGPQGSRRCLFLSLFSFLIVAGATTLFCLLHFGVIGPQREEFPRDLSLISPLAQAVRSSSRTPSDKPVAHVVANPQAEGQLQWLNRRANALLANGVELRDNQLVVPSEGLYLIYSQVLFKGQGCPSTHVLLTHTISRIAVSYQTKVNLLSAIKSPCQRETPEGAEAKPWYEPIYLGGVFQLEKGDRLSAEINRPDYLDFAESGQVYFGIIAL
compound,measurement,setting,value
O=NN(CCCl)C(=O)NCCCl,outcome,[1],inactive
same,Potency,[2],inactive
same,activation,[3],14.7% (inactive)
same,activation,[4],-1.3% (inactive)
same,activation,[5],0.58% (inactive)
same,max response,[6],-2.23% (inactive)
Cc1cc2c(C(C)C)c(O)c(O)c(C=O)c2c(O)c1-c1c(C)cc2c(C(C)C)c(O)c(O)c(C=O)c2c1O,outcome,[1],inactive
same,Potency,[2],inactive
same,outcome,[7],inactive
same,viability (% of control),[8],5.42%
same,"viability, percent of control",[9],6.38%
same,activation,[5],-3.15% (inactive)
CCOC(=O)N1CCC(=C2c3ccc(Cl)cc3CCc3cccnc32)CC1,outcome,[1],inactive
Nc1nc2c(ncn2COCCO)c(=O)[nH]1,outcome,[1],inactive
Cc1cn[nH]c1,outcome,[1],inactive
same,Potency,[2],inactive
NNCCc1ccccc1,outcome,[1],inactive
c1ccc([C@H]2CN3CCSC3=N2)cc1,outcome,[1],inactive
C[C@]12CCC(=O)C=C1CC[C@@H]1[C@@H]2[C@@H](O)C[C@@]2(C)[C@H]1CC[C@]2(O)C(=O)CO,outcome,[1],inactive
same,Potency,[10],inactive
same,outcome,[7],inactive
same,Potency,[11],inactive
same,viability (% of control),[8],65.6%
same,"viability, percent of control",[9],39.1%
same,Potency,[12],inactive
same,Potency,[13],inactive
same,activation,[4],-2.01% (inactive)
same,activation,[5],-1.47% (inactive)
same,max response,[6],-0.295% (inactive)
O=C(Nc1nc2ccccc2n1CCN1CCOCC1)c1cccc([N+](=O)[O-])c1,outcome,[1],inactive
same,Potency,[10],inactive
same,outcome,[7],inactive
same,Potency,[11],2660 nM (active)
same,viability (% of control),[8],77.2%
same,"viability, percent of control",[9],89.4%
Oc1ccc(C2CNCCc3c2cc(O)c(O)c3Cl)cc1 (stereo not drawn),outcome,[1],inactive
O=C1CCc2cc(OCCCCc3nnnn3C3CCCCC3)ccc2N1,outcome,[1],inactive
CC(C)NCC(O)COc1ccc(COCCOC(C)C)cc1 (stereo not drawn),outcome,[1],inactive
N[C@@H]1CONC1=O,outcome,[1],inactive
NCCc1ccc(O)c(O)c1,outcome,[1],inactive
CCOC(=O)C1=C[C@]2(CC)CCCN3CCc4c(n1c1ccccc41)[C@@H]32,outcome,[1],inactive
OC(CCN1CCCCC1)(c1ccccc1)C1CC2C=CC1C2 (stereo not drawn),outcome,[1],inactive
N=c1nc(N2CCCCC2)cc(N)n1O,outcome,[1],inactive
Clc1cccc(Cl)c1NC1=NCCN1,outcome,[1],inactive
NC(N)=NC(=O)c1nc(Cl)c(N)nc1N,outcome,[1],inactive
same,Potency,[2],inactive
same,activation,[3],-2.4% (inactive)
same,activation,[4],-0.363% (inactive)
same,outcome,[14],inactive
same,activation,[5],6.31% (inactive)
same,max response,[6],-5.82% (inactive)
same,outcome,[15],inactive
same,Potency,[16],inactive
CCN(CC)CCCC(C)Nc1ccnc2cc(Cl)ccc12 (stereo not drawn),outcome,[1],inactive
C1COC(NC(C2CC2)C2CC2)=N1,outcome,[1],inactive
Nc1ccc(S(=O)(=O)Nc2ccnn2-c2ccccc2)cc1,outcome,[1],inactive
same,Potency,[2],inactive
OC(CN1CCC(Cc2ccc(F)cc2)CC1)c1ccc(Cl)cc1 (stereo not drawn),outcome,[1],inactive
same,Potency,[10],inactive
same,outcome,[7],inactive
same,Potency,[11],inactive
same,viability (% of control),[8],74%
same,"viability, percent of control",[9],66.4%
same,Potency,[12],inactive
same,Potency,[13],inactive
same,Potency,[16],inactive
Cc1cnc(NC(=O)C2=C(O)c3ccccc3S(=O)(=O)N2C)s1,outcome,[1],inactive
Cc1ccc(N(CC2=NCCN2)c2cccc(O)c2)cc1,outcome,[1],inactive
CNC[C@H](O)c1cccc(O)c1,outcome,[1],inactive
same,Potency,[2],1840 nM (active)
same,Potency,[17],inactive
same,activation,[4],-0.433% (inactive)
same,activation,[5],-0.659% (inactive)
same,max response,[6],-0.749% (inactive)
CC(C)C[C@H](NC(=O)[C@@H](O)[C@H](N)Cc1ccccc1)C(=O)O,outcome,[1],inactive
same,Potency,[10],inactive
same,outcome,[7],inactive
same,Potency,[11],inactive
same,viability (% of control),[8],89.3%
same,"viability, percent of control",[9],106%
same,Potency,[12],inactive
CN1CCN(CCCN2c3ccccc3Sc3ccc(C(F)(F)F)cc32)CC1,outcome,[1],inactive
CCn1cc(C(=O)O)c(=O)c2cc(F)c(N3CCNC(C)C3)c(F)c21 (stereo not drawn),outcome,[1],inactive
CCCCNc1cc(C(=O)O)cc(S(N)(=O)=O)c1Oc1ccccc1,outcome,[1],inactive
CC(C[N+](C)(C)C)OC(N)=O (stereo not drawn),outcome,[1],inactive
Cn1cnc([N+](=O)[O-])c1Sc1ncnc2nc[nH]c12,outcome,[1],inactive
same,Potency,[2],inactive
same,Potency,[17],27.3 µM (active) and 37.6 µM (active)
same,Potency,[3],25.1 µM (active) and 28.2 µM (active)
same,activation,[4],-1.21% (inactive) and -0.92% (inactive)
same,activation,[5],-4.71% (inactive) and -5.39% (inactive)
same,max response,[6],-2.81% (inactive) and -2.18% (inactive)
Cc1[nH]c(=O)c(C#N)cc1-c1ccc2nccn2c1,outcome,[1],inactive
same,Potency,[10],inactive
same,outcome,[7],inactive
same,Potency,[11],inactive
same,viability (% of control),[8],104%
same,"viability, percent of control",[9],78.9%
same,Potency,[12],inactive
same,Potency,[16],inactive
O=C(O)COCCN1CCN(C(c2ccccc2)c2ccc(Cl)cc2)CC1 (stereo not drawn),outcome,[1],inactive
O=c1n(CCCN2CCN(c3cccc(Cl)c3)CC2)nc2ccccn12,outcome,[1],inactive
NCCCC(N)(C(=O)O)C(F)F (stereo not drawn),outcome,[1],inactive
same,Potency,[2],inactive
Cc1cccc(-c2[nH]c(C(C)(C)C)nc2-c2ccc3nccnc3c2)n1,outcome,[1],inactive
same,Potency,[10],inactive
same,outcome,[7],inactive
same,Potency,[11],inactive
same,viability (% of control),[8],34%
same,"viability, percent of control",[9],100%
same,Potency,[13],inactive
CCCc1nn(C)c2c(=O)[nH]c(-c3cc(S(=O)(=O)N4CCN(C)CC4)ccc3OCC)nc12,Potency,[10],inactive
same,outcome,[7],inactive
same,Potency,[11],inactive
same,viability (% of control),[8],102%
same,"viability, percent of control",[9],106%
same,Potency,[12],inactive
COc1ccc(CCN2CCN(CCCc3ccccc3)CC2)cc1OC,Potency,[10],inactive
same,outcome,[7],inactive
same,Potency,[11],inactive
same,viability (% of control),[8],83.9%
same,"viability, percent of control",[9],85.9%
same,Potency,[12],inactive
same,Potency,[13],inactive
O=C(O)[C@@H](c1ccc(OCc2ccc3ccccc3n2)cc1)C1CCCC1,Potency,[10],inactive
same,outcome,[7],inactive
same,Potency,[11],inactive
same,viability (% of control),[8],94.6%
same,"viability, percent of control",[9],92.8%
same,Potency,[12],inactive
COc1ccccc1[C@H](c1cccc2ccccc12)[C@@](C)(C#N)C(=O)N1CCC(c2cccc(C(F)(F)F)c2)CC1,Potency,[10],inactive
same,outcome,[7],inactive
same,Potency,[11],inactive
same,viability (% of control),[8],83.6%
same,"viability, percent of control",[9],95.2%
same,Potency,[12],inactive
same,Potency,[13],inactive
CO[C@@H]1[C@H](N(C)C(=O)c2ccccc2)C[C@H]2O[C@]1(C)n1c3ccccc3c3c4c(c5c6ccccc6n2c5c31)C(=O)NC4,Potency,[10],inactive
same,outcome,[7],inactive
same,Potency,[11],inactive
same,viability (% of control),[8],7.74%
same,"viability, percent of control",[9],23%
CC(C)(N)C(=O)N[C@H](COCc1ccccc1)C(=O)N1CCC2(CC1)CN(S(C)(=O)=O)c1ccccc12,Potency,[10],inactive
same,outcome,[7],inactive
same,Potency,[11],inactive
same,viability (% of control),[8],48.1%
same,"viability, percent of control",[9],69.2%
same,Potency,[12],inactive
